The full list was thinned out, with hits kept by preference.
SF-1 inh = SF-1 (human) inhibition; inhibition, % at 10 µM; actives 0.55% (n = 65,000); Q13285; CHO-K1 Gal4-SF-1 LBD luciferase reporter;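 active means inhibition above the mean inhibition of all tested compounds plus 3 SD, cut at about 48% in these data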
Target sequence (Q13285 whole entry, looked up, the tested form may be a part): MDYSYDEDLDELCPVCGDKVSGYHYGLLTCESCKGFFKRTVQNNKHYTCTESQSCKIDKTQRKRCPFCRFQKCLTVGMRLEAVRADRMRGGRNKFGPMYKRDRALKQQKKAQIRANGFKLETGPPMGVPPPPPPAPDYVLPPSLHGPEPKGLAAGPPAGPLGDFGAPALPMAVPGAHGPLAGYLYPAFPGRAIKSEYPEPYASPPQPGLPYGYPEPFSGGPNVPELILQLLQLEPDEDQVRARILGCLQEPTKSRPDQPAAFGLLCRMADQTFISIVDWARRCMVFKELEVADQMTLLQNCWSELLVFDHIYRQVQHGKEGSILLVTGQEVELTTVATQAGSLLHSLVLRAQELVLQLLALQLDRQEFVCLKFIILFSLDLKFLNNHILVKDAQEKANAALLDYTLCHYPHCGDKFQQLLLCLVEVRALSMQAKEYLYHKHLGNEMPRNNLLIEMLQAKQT
Each line names hits and unclear results; the compound was inactive in the other large screens.

O=C1CCN(Cc2nnnn2CC2CCCO2)c2ccccc2N1 (configuration not stated)	none
CCS(=O)(=O)Nc1cc(-c2nc3cccnc3s2)ccc1C	none
CC(=O)NC1Sc2ccccc2N=C1c1ccccc1 (configuration not stated)	none
COC(=O)NCc1ccc(S(=O)(=O)N2CCOCC2)cc1	none
CCOC(=O)C1CCN(c2ncnc3c2cnn3-c2ccc(Cl)cc2)CC1	SF-1 inh 56
COc1cccc(NC(=O)CN2CCN(c3ccccc3F)CC2)c1	none
CC1CN(c2oc(Cc3cccc4ccccc34)nc2C#N)CC(C)O1 (configuration not stated)	none
Cc1nn(S(=O)(=O)N2CCCCC2)c(C)c1Br	none
CCOC(=O)Cn1nnc(-c2cccc(OC)c2)n1	none
[O-][N+]1=c2ccc(Nc3ccccc3)cc2=NC12CCCCC2	SF-1 inh 62
COc1ccc(NC(=O)Nc2cccc(C)n2)cc1	none
Cc1ccccc1-c1noc(-c2ccc(O)cc2)n1	none
Cc1csc(NC(=O)Nc2cccc(Cl)c2)n1	none
CCCCOc1ncnc2c1[nH]c1ccc(F)cc12	SF-1 inh 50
COC(=O)c1c(-c2ccncc2)csc1NC(=O)c1ccoc1C	none
Cc1cccc(NC(=O)c2cc3ccccc3c(=O)o2)n1	none
COc1cccc(C(=O)Nc2ccc(NC(C)=O)cn2)c1	none
C=CCn1c(NCCc2ccccc2)nc2c1c(=O)n(C)c(=O)n2C	none
CC(=O)Cc1nsc(Nc2ccc3c(c2)OCCO3)n1	none
COc1ccc(-c2nc(CSCC(=O)NCc3ccco3)c(C)o2)cc1	SF-1 inh 69
CCn1ccnc1C(O)c1cccc(OC)c1OC (configuration not stated)	none
CC1=C(C(=O)Nc2ccccn2)C(c2cccnc2)n2nnnc2N1 (configuration not stated)	none
Cc1ccc(S(=O)(=O)c2nc(-c3ccco3)oc2SCC(=O)NCC2CCCO2)cc1 (configuration not stated)	none
Cc1ccc(-c2nc(CS(=O)CC(=O)NCc3ccccn3)c(C)o2)cc1 (configuration not stated)	none
CCOC(=O)NCCc1ccc(OC)cc1	none
Cc1nc2ccccn2c1P(=Nc1ccccc1)(N(C)C)N(C)C	none
OCCOCCNc1ncnc2c1cnn2-c1ccc(Cl)cc1	none
CN(C)CCOC(=O)C1(c2ccccc2)CCOCC1	none
COC(=O)c1cc(Br)c(=O)n(Cc2ccc3c(c2)OCO3)c1	none
Cc1ccc(CNC(=O)c2cn(C3CCCC3)c(=O)c3c2c2ccccc2n3C)o1	none
Cc1cnc(C(=O)Nc2nnc(C(C)C)s2)cn1	none
CCOC(=O)N1CCC(NC(=O)C2CCCN(S(=O)(=O)c3cccnc3)C2)CC1 (configuration not stated)	none
Cc1ccc(C)c(S(=O)(=O)c2c(N)n(/N=C/c3ccco3)c3nc4ccccc4nc23)c1	none
CCCCCOc1ccc(CN2CCOCC2)cc1Cl	none
Oc1c(CN2CCCCC2)cc(Br)c2cccnc12	SF-1 inh 69
Cn1c(SCCOc2cccc(Cl)c2)nnc1-c1ccncc1	none
CCCCOc1ccc(S(=O)(=O)Nc2cccnc2)cc1	SF-1 inh 49
CCN1CCN(c2ncc(C(=O)N3CCCc4ccccc43)c3ccccc23)CC1	none
COc1ccc(C(=O)Nc2ccc(C)cn2)c(OC)c1	SF-1 inh 82.1
CCOC(=O)C1=C(C)Nc2ncnn2C1/C=C/c1ccccc1 (configuration not stated)	none
Cc1c(C(=O)NCC2CCCO2)oc2ccc3c(c12)C(=O)CC(C)(C)O3 (configuration not stated)	none
COc1cc(NC(=O)N[C@H](C(=O)O)C(C)C)cc(OC)c1	none
Cc1nnc(NC(=O)C2COc3ccccc3O2)s1 (configuration not stated)	none
CSC1=C(C#N)C(c2ccc(Cl)cc2)C2=C(CC(C)(C)CC2=O)N1 (configuration not stated)	SF-1 inh 52.5
O=C(CSc1cn(Cc2ccccc2)c2ccccc12)Nc1nccs1	none
COc1ccc(C2=CSC3=NCCN23)cc1F	none
COCCNc1ncnc2c1cnn2-c1ccc(Cl)cc1	none
Cn1c(=O)c2c(nc(SCCN3CCOCC3)n2Cc2ccc(Cl)cc2)n(C)c1=O	none
Nc1c(C(=O)NCCN2CCOCC2)c2nc3ccccc3nc2n1CCc1ccccc1	none
COc1cccc(NC(=O)COc2ccccc2C(N)=O)c1	none
COC(=O)N(C)CCCC1(C)C(=O)N(C)c2ccc(O)cc21 (configuration not stated)	none
CN1CCN(C(=O)c2cccc(COc3cc(Cl)ccc3Cl)c2)CC1	none
CCOC(=O)c1c(C)[nH]c(C(=O)COC(=O)CNC(=O)C2CCCCC2)c1C	none
CCOc1cc(NC(=O)c2ccco2)c(OCC)cc1NC(=O)Cc1ccc(OC)c(OC)c1	none
Cc1cccc(NC(=O)Nc2ccc(C#N)cc2)n1	SF-1 inh 71.1
O=C(CSc1nnnn1C1CCCC1)Nc1cccc(NC(=O)c2ccco2)c1	none
CCOC(=O)C1=C(C)N(C)C(C)=C(C(=O)OCC)C1c1cccnc1	none
CN1/C(=C/C(=O)c2nc(S(C)(=O)=O)ncc2Cl)C(C)(C)c2ccccc21	SF-1 inh 60.6
COc1ccc(N2CCN(CCCNC(=O)C3CCCN(S(=O)(=O)c4cnc[nH]4)C3)CC2)cc1 (configuration not stated)	none
CCOc1ccc(S(=O)(=O)N2CCN(S(=O)(=O)c3ccc(OCC)cc3)C(C)C2)cc1 (configuration not stated)	none
O=C(Nc1cccc2ccccc12)c1cnccn1	none
COc1ccccc1CC(=O)N1CCN(c2cccc(C(F)(F)F)c2)CC1	SF-1 inh 48.5
Cc1c(Cl)cccc1NC(=O)NC1CCCCC1	none
CCOc1cc(CNC(=O)CN2C(=O)c3ccccc3S2(=O)=O)ccc1OC	none
CC(C(=O)NC1CCCC1)N(C(=O)c1snc(C(N)=O)c1N)c1ccc2c(c1)OCCO2 (configuration not stated)	none
COc1cc(C2Nc3cccc4cccc(c34)N2)cc(OC)c1OC(C)=O	SF-1 inh 82
O=C(COc1ccccc1Cl)Nc1ccc(Cl)cn1	none
O=C(c1cccs1)N1CCn2c1nc1ccccc12	none
CCOC(=O)C1CCN(C(=O)c2ccc(Cl)c(S(=O)(=O)N3CCOCC3)c2)CC1	none
c1cc(CNc2ccc3c(c2)OCO3)ccn1	none
O=c1cc(N2CCN(c3cccc(Cl)c3)CC2)[nH]c(=O)n1C1CCCCC1	SF-1 inh 80
CCOC(=O)C1=C(Cn2cnc3ccccc32)NC(=O)NC1c1cc(C)ccc1C (configuration not stated)	SF-1 inh 59.3
O=C(COc1ncnc2ccccc12)c1ccc2c(c1)OCCO2	none
O=C(NC1CCCCCC1)c1c(O)c2cccc3c2n(c1=O)CCC3	none
COc1ccccc1-c1nnc2sc(-c3ccc(N(C)C)cc3)nn12	SF-1 inh 64
COc1ccccc1N1CCN(C(=O)c2ccc(S(=O)(=O)N3CCCC3)cc2)CC1	none
O=C(CCS(=O)CCC(=O)NCc1ccccc1)NCc1ccccc1	none
O=C(NCCc1ccccc1)c1cc(-c2ccc3c(c2)OCO3)on1	none
Brc1cccc(-c2nnc(-c3ccccc3)o2)c1	none
COc1cccc(NC(=O)c2nc3ncccn3n2)c1	none
Brc1ccc(-c2cnc(-c3cccs3)o2)cc1	none
c1ccc(-c2cn3c4c(sc3n2)CCCC4)cc1	SF-1 inh 73.0
CCNC(=O)c1ccc(NS(=O)(=O)c2ccccc2)cc1	none

Screening results deposited in PubChem BioAssay by The Scripps Research Institute Molecular Screening Center.
